# Results reported in PubChem BioAssay.
# For some assays here: Entries with a potency or affinity are not part of this list. Calls of active or inactive are those of the source. Unless noted, no rule for the calls is given here.
# Experiments:
# [1] = antimalarial activity against Dd2 strain (AID 2302;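 active = growth inhibition above 50% at the single 2 µM test dose, taken to imply half-maximal potency below 2 µM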;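 also: 0% = DMSO untreated growth and 100% = chloroquine plus artemisinin killed control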); settings: P. falciparum Dd2 in RBCs, LDH growth readout, 72 h; at 2 µM; active compounds read high
# [2] = human hepatoma cell viability loss – ATP luminescence, cytotoxicity control for P. falciparum antimalarial project, primary screen (AID 2303;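 active = inhibition above 50%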;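 also: 0% = DMSO wells and 100% = digitonin-killed cells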); settings: HepG2 viability, 24-48 h, at 10 µM, active compounds read high
# [3] = biological target: L-lactate dehydrogenase (Plasmodium falciparum (isolate CDC / Honduras)) (UniProt Q27743); test: PfLDH activity inhibition – cell lysate, 3D7 strain, counter-screen for P. falciparum growth inhibition project (AID 2304);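 also: 0% = vehicle and 100% = reference inhibitor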; settings: P. falciparum 3D7 crude extract, LDH APAD/NBT absorbance; at 2 µM; active compounds read high
# [4] = inhibition of 3D7 malaria parasite growth – strain 3D7 (AID 2306);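 also: 0% = DMSO wells and 100% = chloroquine plus artemisinin control wells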; settings: P. falciparum 3D7 erythrocytic growth, LDH absorbance, 72 h; at 2 µM; active compounds read high
# [5] = biological target: Calcium-dependent protein kinase 1 (Plasmodium falciparum (isolate 3D7)) (UniProt P62344); test: PfCDPK1 kinase inhibitors, biochemical, TCAMS library (AID 1159585; cut-off not given, nearly all actives have IC50 up to about 0.98 µM;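 also: inhibitors leave more ATP so luminescence rises with inhibition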); settings: recombinant PfCDPK1, Kinase-Glo ATP depletion luminescence
# [6] = biological target: Plasmodium falciparum protein kinase 6 (PK6, PF3D7_1337100) (UniProt Q8IDW1); test: PfPK6 kinase inhibitors, biochemical, TCAMS library (AID 1159586); settings: recombinant PfPK6, Kinase-Glo ATP depletion luminescence
# [7] = biological target: Protein kinase 7 (PK7), Plasmodium falciparum 3D7 (PF3D7_0213400) (UniProt Q7YTF7); test: inhibition of Plasmodium PK7 catalytic activity – biochemical, TCAMS antimalarial set, Kinase-Glo luminescence (AID 1159587); settings: recombinant PfPK7, Kinase-Glo ATP depletion luminescence
# [8] = biological target: Calcium-dependent protein kinase 4 (Plasmodium falciparum (isolate 3D7)) (UniProt Q8IBS5); test: PfCDPK4 kinase inhibitors, biochemical, TCAMS library (AID 1159588; cut-off not given, nearly all actives have IC50 up to about 0.91 µM); settings: recombinant PfCDPK4, Kinase-Glo ATP depletion luminescence
# Calcium-dependent protein kinase 4 (Plasmodium falciparum (isolate 3D7)), sequence (Q8IBS5 whole entry, looked up): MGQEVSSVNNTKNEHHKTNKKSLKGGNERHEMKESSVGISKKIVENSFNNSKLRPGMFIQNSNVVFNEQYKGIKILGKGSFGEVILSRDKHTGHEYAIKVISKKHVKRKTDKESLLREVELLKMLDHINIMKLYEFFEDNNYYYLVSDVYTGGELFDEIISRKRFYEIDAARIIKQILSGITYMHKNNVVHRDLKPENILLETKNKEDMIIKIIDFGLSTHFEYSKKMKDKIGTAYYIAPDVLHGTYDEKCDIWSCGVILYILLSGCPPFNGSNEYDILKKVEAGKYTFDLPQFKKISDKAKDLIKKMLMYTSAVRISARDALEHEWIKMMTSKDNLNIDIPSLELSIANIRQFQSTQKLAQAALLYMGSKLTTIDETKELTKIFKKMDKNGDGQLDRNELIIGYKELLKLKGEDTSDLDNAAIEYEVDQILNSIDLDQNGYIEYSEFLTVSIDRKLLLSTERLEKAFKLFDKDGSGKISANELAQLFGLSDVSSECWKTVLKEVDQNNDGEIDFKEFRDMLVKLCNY
# Calcium-dependent protein kinase 1 (Plasmodium falciparum (isolate 3D7)), sequence (P62344 whole entry, looked up): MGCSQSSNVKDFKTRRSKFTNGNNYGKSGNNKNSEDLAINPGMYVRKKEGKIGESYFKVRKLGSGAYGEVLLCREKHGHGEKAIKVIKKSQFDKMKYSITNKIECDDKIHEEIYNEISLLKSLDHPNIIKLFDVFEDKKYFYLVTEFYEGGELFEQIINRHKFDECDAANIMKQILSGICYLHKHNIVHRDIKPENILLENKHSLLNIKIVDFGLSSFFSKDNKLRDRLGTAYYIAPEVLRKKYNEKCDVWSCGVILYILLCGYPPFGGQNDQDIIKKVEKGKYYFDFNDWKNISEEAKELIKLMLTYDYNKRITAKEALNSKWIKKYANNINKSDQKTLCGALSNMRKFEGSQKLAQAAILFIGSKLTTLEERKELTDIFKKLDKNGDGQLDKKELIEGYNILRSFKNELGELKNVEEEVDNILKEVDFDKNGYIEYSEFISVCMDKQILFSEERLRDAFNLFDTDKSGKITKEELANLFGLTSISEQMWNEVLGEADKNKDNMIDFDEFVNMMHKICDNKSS
# L-lactate dehydrogenase (Plasmodium falciparum (isolate CDC / Honduras)), sequence (Q27743 whole entry, looked up): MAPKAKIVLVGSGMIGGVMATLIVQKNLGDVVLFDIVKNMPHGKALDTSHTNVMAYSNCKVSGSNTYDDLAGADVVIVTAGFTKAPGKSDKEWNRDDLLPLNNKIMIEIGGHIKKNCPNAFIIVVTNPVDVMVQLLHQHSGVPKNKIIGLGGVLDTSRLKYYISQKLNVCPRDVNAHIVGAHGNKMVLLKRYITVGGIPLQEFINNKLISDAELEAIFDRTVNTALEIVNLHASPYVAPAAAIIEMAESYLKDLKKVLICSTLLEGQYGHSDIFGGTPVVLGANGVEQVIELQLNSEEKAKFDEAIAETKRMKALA
# Plasmodium falciparum protein kinase 6 (PK6, PF3D7_1337100), sequence (Q8IDW1 1-305): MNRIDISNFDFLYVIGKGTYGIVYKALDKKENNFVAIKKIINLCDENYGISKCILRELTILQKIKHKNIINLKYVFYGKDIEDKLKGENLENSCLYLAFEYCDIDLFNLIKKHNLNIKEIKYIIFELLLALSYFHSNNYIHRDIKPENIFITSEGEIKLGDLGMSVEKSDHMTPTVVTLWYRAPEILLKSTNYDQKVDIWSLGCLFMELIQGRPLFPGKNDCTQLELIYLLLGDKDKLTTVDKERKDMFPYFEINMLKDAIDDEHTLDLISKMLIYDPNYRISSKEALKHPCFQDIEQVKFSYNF
# Protein kinase 7 (PK7), Plasmodium falciparum 3D7 (PF3D7_0213400), sequence (Q7YTF7 1-343): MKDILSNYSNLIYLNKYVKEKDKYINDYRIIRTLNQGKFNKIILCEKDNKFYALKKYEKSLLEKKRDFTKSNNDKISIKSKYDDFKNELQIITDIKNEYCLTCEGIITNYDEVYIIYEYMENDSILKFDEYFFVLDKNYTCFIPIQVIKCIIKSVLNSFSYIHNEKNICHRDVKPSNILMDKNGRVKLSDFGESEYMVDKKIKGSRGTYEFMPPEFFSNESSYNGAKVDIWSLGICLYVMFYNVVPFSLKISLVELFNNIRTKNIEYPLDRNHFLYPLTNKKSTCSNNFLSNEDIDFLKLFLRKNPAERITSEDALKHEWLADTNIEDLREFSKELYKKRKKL
SMILES,growth inhibition [1],inhibition [2],inhibition [3],growth inhibition [4],outcome [5],outcome [6],outcome [7],outcome [8]
CCOc1cc(C(=O)NC2CCN(Cc3ccccc3)C2)ccc1-c1nc2ccc(Cl)cc2[nH]1 (stereo not given),60% (active),7% (inactive),6% (inactive),98% (active),inactive,inactive,inactive,inactive
C[C@@H]1CN(c2cnn(Cc3cccc(NC(=O)Nc4ccc(-c5ccccc5)cc4)c3)c(=O)c2Cl)C[C@H](C)N1,67% (active),6% (inactive),1% (inactive),101% (active),inactive,inactive,inactive,inactive
O=C1c2ccccc2C(=O)N1CCOc1c(Br)cc(Br)cc1CNCCCNc1cc(=O)c2ccccc2[nH]1,12% (inactive),10% (inactive),-6% (inactive),92% (active),inactive,inactive,inactive,inactive
CCCc1cc(Cc2cnc(N)nc2N)cc(OC)c1OC,4% (inactive),2% (inactive),6% (inactive),87% (active),inactive,inactive,inactive,inactive
NCc1cccc(-c2ccc3ccnc(N)c3c2)c1,96% (active),7% (inactive),0% (inactive),101% (active),inactive,inactive,inactive,inactive
CS(=O)(=O)c1cccc2sc(N3CCN(C(=O)c4ccc([N+](=O)[O-])o4)CC3)nc12,61% (active),-26% (inactive),-4% (inactive),84% (active),inactive,inactive,inactive,inactive
CC(=O)Nc1cccc(C(=O)Nc2cccc(-c3ccc(-c4nc5ccc(F)cc5[nH]4)s3)c2)c1,30% (inactive),88% (active),-1% (inactive),94% (active),inactive,inactive,inactive,inactive
COc1ccc(C2c3cc(OC)c(OC)cc3C(=NO)C2C)cc1OC (stereo not given),6% (inactive),20% (inactive),-2% (inactive),90% (active),inactive,inactive,inactive,inactive
Cc1[nH]c(C)c(-c2ccc(OCc3cc(C(F)(F)F)cc(C(F)(F)F)c3)nc2)c(=O)c1Cl,96% (active),19% (inactive),-1% (inactive),98% (active),inactive,inactive,inactive,inactive
CC(C)c1nc2c(N)nc(N)nc2nc1N,-1% (inactive),64% (active),2% (inactive),84% (active),inactive,inactive,inactive,inactive
CCCCNCc1ccc(-c2nc(CN(CCCN3CCN(C)CC3)C(=O)Nc3cccc(Cl)c3)cs2)cc1,73% (active),35% (inactive),4% (inactive),99% (active),inactive,inactive,inactive,inactive
O=C(/C=C/c1cccc(Br)c1)NCCCCCN1CCC(c2c[nH]c3ccccc23)CC1,15% (inactive),38% (inactive),0% (inactive),100% (active),inactive,inactive,inactive,inactive
O=C(NC1CCCCC1)N(CCCn1ccnc1)Cc1csc(-c2ccc(CNCc3ccccc3)cc2)n1,48% (inactive),5% (inactive),0% (inactive),97% (active),inactive,inactive,inactive,inactive
CS(=O)(=O)c1ccc(CNCc2ccc(-c3ccc(-c4nc5ccc(C(F)(F)F)cc5[nH]4)s3)cc2)cc1,98% (active),49% (inactive),-5% (inactive),102% (active),inactive,inactive,inactive,inactive
COC(=O)C1=CNC=C(C(=O)OC)C1c1ccc(Cl)c([N+](=O)[O-])c1,79% (active),-1% (inactive),-4% (inactive),93% (active),inactive,inactive,inactive,inactive
Nc1cccc(CNCc2cccc(-c3ccc(-c4nc5ccccc5[nH]4)cc3)c2)c1,92% (active),-1% (inactive),-2% (inactive),101% (active),inactive,inactive,inactive,inactive
CC1CCCC(NC(=O)CCOc2ccccc2)C1 (stereo not given),32% (inactive),-14% (inactive),-2% (inactive),96% (active),inactive,inactive,inactive,inactive
COc1ccc(NC(=O)/C=C/c2ccccc2Cl)cc1OCCN1CCN(c2ccncc2)CC1,52% (active),7% (inactive),-2% (inactive),101% (active),inactive,inactive,inactive,inactive
COc1cc2nc(N3CCC(CNC(=O)c4cc(Br)c(Br)s4)CC3)nc(N)c2cc1OC,97% (active),22% (inactive),2% (inactive),101% (active),inactive,inactive,inactive,inactive
N=C(N)c1ccc2nc(SCc3ccccc3)[nH]c2c1,100% (active),-1% (inactive),1% (inactive),97% (active),inactive,inactive,inactive,inactive

SMILES,growth inhibition [1],inhibition [2],inhibition [3],growth inhibition [4],outcome [5],outcome [6],outcome [7],outcome [8]
Cc1cc(NN=Cc2ccc(F)cc2)c2cc(C(F)(F)F)ccc2n1,99% (active),2% (inactive),-2% (inactive),101% (active),inactive,inactive,inactive,inactive
O=C(N[C@@H](CC1CCCCC1)C(=O)NCCN1CCOCC1)c1ccc(O)c(-c2ccc(Cl)c(Cl)c2)c1,99% (active),-3% (inactive),3% (inactive),97% (active),inactive,inactive,inactive,inactive
O=C(/C=C/c1ccc(Cl)c(Cl)c1)NCCCCCN1CCCC(CNS(=O)(=O)c2ccc(F)cc2)C1 (stereo not given),7% (inactive),56% (active),1% (inactive),91% (active),inactive,inactive,inactive,inactive
Cc1ccc(NC(=O)c2ccc(CN3CCCN(CC4CCCCC4)CC3)cc2)cc1F,61% (active),51% (active),-2% (inactive),92% (active),inactive,inactive,inactive,inactive
CCOC(=O)c1cnc2c(OC)cc(OC)c(Cl)c2c1Nc1cccc(C)c1,20% (inactive),0% (inactive),-2% (inactive),95% (active),inactive,inactive,inactive,inactive
COc1cc2c(cc1OC)C(C(=O)Nc1ccc(C(F)(F)F)cc1)C(c1cccs1)N(C)C2=O (stereo not given),86% (active),31% (inactive),2% (inactive),99% (active),inactive,inactive,inactive,inactive
COc1cccc(-c2nn(C)c3sc(C(=O)NCCN(C)Cc4ccccc4)cc23)c1,26% (inactive),21% (inactive),-3% (inactive),92% (active),inactive,inactive,inactive,inactive
Cc1cc(C2CCN(CCCCNC(=O)c3ccc(NC(=O)c4ccc(Cl)cc4)cc3)CC2)c(C)cc1OCc1nccn1C,98% (active),18% (inactive),-2% (inactive),100% (active),inactive,inactive,inactive,inactive
CCCCCCCCN1CCN(CCCCCCNc2c3ccccc3nc3ccccc23)CC1,100% (active),100% (active),-4% (inactive),101% (active),inactive,inactive,inactive,inactive
Cc1cc(NC(=O)NCCN2CCC(NC(=O)c3ccc(C(F)(F)F)cc3)CC2)c2ccccc2n1,75% (active),3% (inactive),-3% (inactive),98% (active),inactive,inactive,inactive,inactive
CCCCCCCn1c(=N)n(CC(O)c2ccc(Cl)c(Cl)c2)c2ccccc21 (stereo not given),100% (active),99% (active),2% (inactive),98% (active),inactive,inactive,inactive,inactive
CCCc1cc(C)ccc1OCCCON1C(N)=NC(N)=NC1(C)C,97% (active),64% (active),2% (inactive),97% (active),inactive,inactive,inactive,inactive
O=C1COc2cc(Cl)c(CNC3CCN(CCc4ccnc5c(F)cc(F)cc45)CC3)nc2N1,49% (inactive),96% (active),-2% (inactive),98% (active),inactive,inactive,inactive,inactive
Cc1ccc2nc(C)cc(NN=Cc3cccc(Cl)c3)c2c1,98% (active),12% (inactive),2% (inactive),102% (active),inactive,inactive,inactive,inactive
O=C(Nc1cccc(C(F)(F)F)c1)NC1CCN(c2ccnc3cc(Cl)ccc23)CC1,47% (inactive),13% (inactive),-2% (inactive),101% (active),inactive,inactive,inactive,inactive
CCCc1cc(C(=O)N[C@@H](Cc2ccccc2)[C@H](O)CNC(C)(C)c2cccc(OC)c2)c(F)c(N2CCCC2=O)c1,98% (active),7% (inactive),0% (inactive),98% (active),inactive,inactive,inactive,inactive
CC1N=C(N)N=C(N)N1OCc1cccc2ccccc12 (stereo not given),4% (inactive),66% (active),-2% (inactive),93% (active),inactive,inactive,inactive,inactive
O=C(CNc1ccc(Cl)c(S(=O)(=O)N2CCCC2)c1)Nc1ccc(Br)cc1F,97% (active),18% (inactive),4% (inactive),99% (active),inactive,inactive,inactive,inactive
O=C(/C=C/c1ccc(Cl)c(Cl)c1)NCC1CCN(Cc2ccc(O)cc2)CC1,-3% (inactive),4% (inactive),6% (inactive),98% (active),inactive,inactive,inactive,inactive
COc1ccc(Nc2nccc(N3CCC(NC(=O)c4cccc(NC(C)=O)c4)C3)n2)cc1 (stereo not given),84% (active),-3% (inactive),-5% (inactive),92% (active),inactive,inactive,inactive,inactive
